Measured values reported in PubChem BioAssay AID431 (Sanford-Burnham Center for Chemical Genomics, 2006).
Several values for one entry are separate records, joined by “and”; a condition that tells them apart may be missing. Equal entries are not always repeated. Screen size: about 63,000 compounds; about 1,100 (1.7%) were called active.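 Rule for the calls: active = compounds whose percent cytotoxicity in the single-dose primary screen, scaled between solvent and toxic-drug controls, exceeds 50; inactive = the rest.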 This excerpt belongs to a sample that is enriched for actives. Entries with a potency or affinity are not part of this list.

test: viability loss of HPDE-C7K cells – cell-based, fluorescence, HTS, primary screen (AID 431); conditions: HPDE-C7K KRASV12 cells, Alamar Blue viability, 48 h; at 10 µM; active compounds read high;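 note: 0% = DMSO solvent wells and 100% = doxorubicin-treated wells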

| SMILES | cytotoxicity |
| --- | --- |
| CCN1CCN(c2ccc(NC(=O)c3cccc4ncccc34)cc2)CC1 | -12.5% (inactive) |
| COc1ccc(C2NC(=O)c3n[nH]c(C)c32)c(OC)c1 (stereo unspecified) | 2.8% (inactive) |
| CCCCCC/C(=N/O)c1ccccn1 | 51.6% (active) |
| O=c1cc(-c2ccccc2)[nH]c2nc3ccccc3n12 | 31.4% (inactive) |
| Cc1ccccc1-c1nnc2s/c(=C\c3ccc(N(C)C)cc3)c(=O)n12 | 3.5% (inactive) |
| CCCCNC(=O)c1sc(=S)n2c1[nH]c(=O)c1ccccc12 | 62.6% (active) |
| COc1ccc(N(CC(=O)N2CCN(c3ccccc3)CC2)S(=O)(=O)c2c(C)noc2C)cc1 | -8.3% (inactive) |
| CSc1ccc(-c2nnn(Cc3ccccn3)n2)cc1 | -1.2% (inactive) |
| CCc1nc(Nc2ccc(N3CCN(C(C)=O)CC3)cc2)c2oc3ccccc3c2n1 | 52.7% (active) |
| COc1ccc(N(C(=O)c2ccc(S(=O)(=O)N3CCOCC3)cc2)C2C=CS(=O)(=O)C2)cc1 (stereo unspecified) | -10.3% (inactive) |
| Cc1nnc2n1N=CC=C(c1ccccc1)S2 | 62% (active) |
| CCOc1cccc(C(=O)Nc2ccc(N(CC)CC)cc2)c1 | 87.5% (active) |
| O=C(Nc1ccc2c(c1)oc1ccccc12)c1ccncc1 | 7.8% (inactive) |
| COC(=O)c1ccc(Oc2cc(C)nc(-n3nc(C)cc3C)n2)cc1 | 32.6% (inactive) |
| C=CCNc1nc(NCc2ccccc2)c(C#N)c2c1CN(C)CC2 | 19.2% (inactive) |
| O=C(CSc1nnc(-c2ccc(O)cc2)n1Cc1ccco1)c1cccs1 | 2.5% (inactive) |
| COc1ccccc1-c1nnn(CC#N)n1 | 6.1% (inactive) |
| O=C(c1ccco1)N1CCN(c2nc(C(F)(F)F)nc3c2nnn3Cc2ccccc2)CC1 | -16.9% (inactive) |
| COc1ccc(C(=O)c2coc3ccc(O)c(CN4CCCCC4)c23)cc1 | 16.8% (inactive) |
| O=C(Oc1cccc2c(OC(=O)N3CCOCC3)cccc12)N1CCOCC1 | 6.1% (inactive) |
| Cc1ccc(Nc2cc(C)nn2-c2nc(C)cc(=O)[nH]2)cc1 | 101% (active) |
| FC(F)(F)c1cc(-c2ccco2)nc(-n2cnc3ccccc32)n1 | 41.5% (inactive) |
| O=c1[nH]cnc2scc(-c3ccc(F)cc3)c12 | 7.7% (inactive) |
| COc1ccc(OC)c(NC(=O)c2cc3ccccc3o2)c1 | -12.4% (inactive) |
| O=C(CSc1nnnn1-c1ccccc1)CSc1nnnn1-c1ccccc1 | 3% (inactive) |
| N#CCCC12CCCCC1=Nc1ccccc12 (stereo unspecified) | -11.5% (inactive) |

| SMILES | cytotoxicity |
| --- | --- |
| COc1ccc(-c2onc(C)c2-c2ccccc2)c(O)c1 | 15.1% (inactive) |
| CCC(C)[C@@H](C(=O)Nc1ccc(OC)c(OC)c1)N1Cc2ccccc2C1=O (stereo partly specified) | -0.4% (inactive) |
| COC(=O)c1[nH]c2c(c1C)C(=O)CC(c1ccc(C)cc1)C2 (stereo unspecified) | -3.1% (inactive) |
| CC(C)NC(=O)CN(C(=O)CCC(=O)Nc1ccccn1)c1ccc(F)c(Cl)c1 | 2.5% (inactive) |
| Cc1ccc(N2CC(C(=O)N3CCN(c4ccccc4)CC3)CC2=O)cc1 (stereo unspecified) | 30.6% (inactive) |
| CCN(CCNC(=O)C1CCCN(Cc2nc(-c3ccc(OC)cc3)oc2C)C1)c1ccccc1 (stereo unspecified) | 62.7% (active) |
| CCOC(=O)c1[nH]c2c(c1C)C(=O)CC(c1ccc(OCC)c(OC)c1)C2 (stereo unspecified) | -1.2% (inactive) |
| CC1CCCCN1S(=O)(=O)c1ccc(NC(=O)c2cccc(-n3cnnn3)c2)cc1 (stereo unspecified) | 20.3% (inactive) |
| Nc1nonc1C(=O)NCCNCc1cc(Br)ccc1OCc1ccc(F)cc1 | 54% (active) |
| CC(C)(C)NC(=O)c1ccc(COc2ccccc2Br)o1 | -20.3% (inactive) |
| O=C(c1cccnc1)N1CCC(c2nc3ccccc3[nH]2)CC1 | -11.8% (inactive) |
| CCCc1nnc(NC(=O)c2c(O)c3cccc4c3n(c2=O)CC4)s1 | 43.6% (inactive) |
| CCOCCOC(=O)c1[nH]c2c(c1C)C(=O)CC(c1ccc(N(C)C)cc1)C2 (stereo unspecified) | 5.2% (inactive) |
| Cc1nc(NCc2ccco2)c2c3c(sc2n1)CCC3 | 52% (active) |
| Cc1ccc(C2C3=C(CC(C)(C)CC3=O)Nc3n[nH]c(C)c32)cc1 (stereo unspecified) | -5.7% (inactive) |
| CCCOc1ccccc1C1CC(=O)NC2=C1C(=O)CCC2 (stereo unspecified) | 36.3% (inactive) |
| CC1CCCCN1S(=O)(=O)c1ccc2c(c1)oc(=O)n2CC(=O)O (stereo unspecified) | -0.1% (inactive) |
| Cc1sc2ncnc(NCc3ccco3)c2c1C | 0.5% (inactive) |
| C=CCc1ccccc1OCC(O)CN1CCN(c2ccc(OC)cc2)CC1 (stereo unspecified) | 9.3% (inactive) |
| COc1cc(S(=O)(=O)N(Cc2cccnc2)Cc2ccco2)ccc1-n1cnnn1 | 6.5% (inactive) |
| c1csc(CSc2nc3ccccc3s2)c1 | -17.1% (inactive) |
| Cc1nn(Cc2ccc(Cl)cc2Cl)c(C)c1NC(=O)c1nc2n(n1)C(C(F)F)CC(C)N2 (stereo unspecified) | 9.5% (inactive) |
| Cc1noc(C)c1COC(=O)CCc1nc2ccccc2s1 | -2.7% (inactive) |
| COc1cccc(Oc2cn[nH]c2-c2ccc(O)cc2O)c1 | 43.9% (inactive) |
| O=C(Nc1ccccc1Cl)N1CCN(c2ccc3nnc(-c4ccc(F)cc4)n3n2)CC1 | 19.5% (inactive) |
| COc1ccc(N2CCN(C(=O)c3cn(C)c(=O)c4c3c3ccccc3n4C)CC2)cc1 | 10.6% (inactive) |

| SMILES | cytotoxicity |
| --- | --- |
| O=C(CSc1nnc(-c2ccc(S(=O)(=O)N3CCCC3)cc2)o1)NCc1ccco1 | -15.4% (inactive) |
| CCCCCN=Cc1c(C)[nH]n(-c2nc3ccccc3s2)c1=O | 13.1% (inactive) |
| O=C(c1ccccc1)c1nnc(-c2ccncc2)o1 | -7.9% (inactive) |
| C=CCn1c(N)nc2ccccc21 | -9.7% (inactive) |
| COc1cc(-c2ccccc2)nc(N)n1 | 7.6% (inactive) |
| CC1CCCCN1S(=O)(=O)c1ccc(S(=O)(=O)N2CCN(c3ccc(F)cc3)CC2)cc1 (stereo unspecified) | -7.9% (inactive) |
| COc1cc(SC)ccc1C(=O)Nc1ccccc1C#N | 28.3% (inactive) |
| O=c1oc2cc(O)ccc2c2oc3cc(O)ccc3c12 | 41% (inactive) |
| Cc1nnc(SCc2cc(=O)[nH]c(Nc3nc(C)c4ccccc4n3)n2)s1 | 3.9% (inactive) |
| N#Cc1c(NC(=O)CN2CCOCC2)oc(-c2ccccc2)c1-c1ccccc1 | 10.6% (inactive) |
| COc1cc(CN2CCSCC2)cc(OC)c1OC | -7.4% (inactive) |
| O=C(OCc1ccccc1Cl)c1ccc(-n2cnnc2)cc1 | -8% (inactive) |
| COc1ccc(OC)c(NC(=O)CN(c2ccc(C)cc2)S(=O)(=O)c2c(C)noc2C)c1 | 1.7% (inactive) |
| Cc1nnc(NC(=O)C2CCN(c3cnccn3)CC2)s1 | -12.6% (inactive) |
| COC(=O)c1c(F)c(F)c(N2CCOCC2)c(F)c1F | -3.4% (inactive) |
| Cc1ccc(O)c(N=CC2=C(O)c3ccccc3C2=O)c1 | 52.6% (active) |
| O=S(=O)(c1cccc(-c2csc(-c3cccnc3)n2)c1)N1CCCCC1 | -13.4% (inactive) |
| CCNC(=O)c1cc2c(=O)n3cccc(C)c3nc2n(CCc2ccccc2)c1=N | 66.8% (active) |
| COC(=O)c1[nH]c2c(c1C)C(=O)CC(c1cc(OC)ccc1OC)C2 (stereo unspecified) | 18.9% (inactive) |
| O=C(Cc1ccc(Cl)c(Cl)c1)OCC(=O)c1ccc[nH]1 | -10.8% (inactive) |
| Cc1ccc(SCc2cc(=O)[nH]c(N3CCN(Cc4ccc5c(c4)OCO5)CC3)n2)cc1 | 0.2% (inactive) |
| CCC(Sc1nc(=O)cc(N)n1CCc1ccccc1)C(=O)Nc1cc(C)on1 (stereo unspecified) | -10.3% (inactive) |
| Cc1ccc(SC/C(O)=C(\C#N)c2nc3ccccc3n2C)cc1 | 20.5% (inactive) |
| Cc1ccc(O)c(C(=O)c2cnc3c(c2)CN(CCC(C)C)C(=O)N3)c1 | -6% (inactive) |
| COc1cccc(C2=CC(c3cccc(OC)c3OC(F)F)n3nnnc3N2)c1 (stereo unspecified) | -13.8% (inactive) |
| Cn1c(NCCCN2CCOCC2)nc2c1c(=O)n(Cc1ccc(Cl)c(Cl)c1)c(=O)n2C | 54.6% (active) |

| SMILES | cytotoxicity |
| --- | --- |
| Cc1cc(C(=O)OCC(=O)NC(=O)NC(C)(C)C)c(C)o1 | -3.4% (inactive) |
| Cc1cc(C)nc(NC(=O)c2cccc(Cl)c2)n1 | -1.9% (inactive) |
| CCn1c(SCC(=O)NCc2ccco2)nc2cccnc21 | -20.4% (inactive) |
| COc1cc2nc(N3CCN(C(=O)C4CCCO4)CC3)nc(N)c2cc1OC (stereo unspecified) | -6.8% (inactive) and -0.8% (inactive) |
| COC(=O)Cc1csc(N)n1 | -19.5% (inactive) |
| COc1ccc(C(=O)c2ccc(N3CCOCC3)cc2)c(OC)c1 | 4.5% (inactive) |
| O=C(Cc1cccs1)N1CCCC(c2nc3c(nnn3Cc3ccc(F)cc3)c(=O)[nH]2)C1 (stereo unspecified) | 8.4% (inactive) |
| COc1ccc(C(C(=O)NC(C)(C)C)N(Cc2ccco2)C(=O)CCC(=O)Nc2cc(C)on2)cc1 (stereo unspecified) | -10% (inactive) |
| COC(=O)C1=C(C)N(c2ccc(Cl)c(Cl)c2)C(=O)C1 | 79% (active) |
| COCCNC(=O)CN1CCOc2ccccc21 | -4.3% (inactive) |
| CCOC(=O)c1c(NC(=O)c2cccs2)sc(C)c1CC | 2.4% (inactive) |
| CCCCCCNC(=O)c1c(O)c2ccccc2[nH]c1=O | -1.5% (inactive) |
| CCOc1ccc(NC(=O)CCS(=O)(=O)c2ccc3c(c2)CCCN3C(C)=O)cc1 | -19.8% (inactive) |
| Cc1ccc(NS(=O)(=O)c2cc(C(=O)N3CCOCC3)ccc2C)cc1C | -4.4% (inactive) |
| CCOC(=O)COc1ccc(S(=O)(=O)NCCC2=CCCCC2)cc1 | 53.1% (active) |
| Cc1nc2cc(CO)ccc2s1 | 1.8% (inactive) |
| CCOC(=O)C1CCCN(C(=O)c2ccc3c(c2)NC(=O)C(N2CCOCC2)S3)C1 (stereo unspecified) | -2.6% (inactive) |
| COc1ccc(C(C(O)C(=O)c2c[nH]c3ccccc23)N2CCN(c3ccc(OC)cc3)CC2)cc1 (stereo unspecified) | 50.4% (active) |
| CC(C)Oc1cccc(C(=O)Nc2ccccc2N2CCOCC2)c1 | -2.7% (inactive) |
| COCCCNc1oc(COc2ccc(Cl)cc2Cl)nc1C#N | 18.7% (inactive) |
| N#Cc1c2n(cnc1=O)CCCCC2 | 0% (inactive) |
| O=C(O)CSc1nnc(-c2ccccc2)o1 | 19.6% (inactive) |
| O=C1c2oc3ccc(F)cc3c(=O)c2C(c2ccc(F)cc2)N1CCCN1CCOCC1 (stereo unspecified) | -15.7% (inactive) |
